Measured values taken from PubChem BioAssay AID686971 (National Center for Advancing Translational Sciences (NCATS), 2013).
Out of some 360,000 compounds screened, about 7,500 (2.1%) were called active. About 8% were inconclusive and are not listed. This is one part of a sample in which actives are shown more often than they occur. Unmarked numbers belong to inactive results. Calls come from the whole dose curve; as a rule, active = well fitted cell-killing curve with a large enough effect; inconclusive = small, poorly fitted or top-dose-only effect, or effect the other way, or another doubt; inactive = no such curve, though single readings can be large or run the other way.

Assay: qHTS for induction of synthetic lethality in tumor cells producing 2HG: qHTS for the HT-1080-IDH1KD cell line
Settings: HT-1080 IDH1 knockdown viability, ATP luminescence, 48 h; series mostly up to 46.1 µM; activity, negative = toxicity: at the top concentration
From the text: Unbiased genomic sequencing for 22 glioma genomes found recurrent mutation of IDH1 on chromosome 2q33, a gene encoding the cytosolic isoform of IIDH1 associated with the tri-carboxylic acid cycle (TCA) that catalyzes the oxidative decarboxylation of isocitrate, yielding alpha-ketoglutarate and CO2 via NADP+ to NADPH conversion. Subsequent studies confirmed the recurrent IDH mutations in up to 70% of secondary gliomas and in 10% of AML cases. In addition, the somatic mutation of cancer-associated IDH1 is a point mutation resulting in various amino-acid substituents at Arginine132 (IDH1 R132), a key residue found in the enzyme's active site that when mutated, results in the loss-of-function in metabolizing isocitrate but confers a gain-of-function to produce the oncometabolite 2-hydroxyglutarate (2HG). This in effect defines IDH1 as an oncogene and provides an extraordinary opportunity to discover chemical probes against mutant IDH1 that may translate into much needed new therapies for glioma and AML patients.
This assay aims to perform a synthetic-lethal screen for chemical probes specific for 2HG-producing tumor cells using matched paired cell lines (1) HT-1080-NT fibrosarcoma cell line that overproduces 2HG and (2) HT-1080-IDH1KD cell line which has IDH1 expression knocked-down. Desirable compounds are toxic to the NT fibrosarcoma cell line but not to the IDH1KD cell line. The data in this AID corresponds to the results of the qHTS against the HT-1080 IDH1KD cell line.
[1] Dang L, Jin S, Su SM. IDH mutations in glioma and acute myeloid leukemia. Trends of Mol Med. 2010; 16(9): 387-97.
[2] Dang L et al. Cancer-associated IDH1 mutations produce 2-hydroxyglutarate. Nature. 2010; 465(7300):966.
Molecular Libraries Probe Production Centers Network [MLPCN]
NIH Chemical Genomics Center [NCGC]
Assay Submitter (PI): Lenny Dang Ph.D., Agios Pharmaceuticals
Suspensions of trypsinized HT-1080-IDH1KD cells were dispensed into white, tissue culture-treated, solid 1536-well plates at 5uL/well (750 cells/well final concentration) in RPMI medium supplemented with 5% FBS. Plates were incubated at 37 degrees C for 2 hours, after which 23 nL of compounds or DMSO were delivered to each well using a pin tool. Plates were then incubated at 37 degrees C for an additional 48 hours. CellTiter-Glo viability reagent (Promega) was dispensed into wells (2.5uL/well) and incubated at room temperature for 10 minutes. The plates were measured on a PerkinElmer ViewLux plate reader for luminescent signal (clear filter, 1 sec exp.). DMSO-treated control wells and media-only (no cells) control wells were used to normalize %Activity of identified toxic compounds; DMSO-treated wells corresponded to 0%Activity (100% viability), while media-only controls were used to normalize 100%Activity (0% viability). To minimize variability between cell lines, both HT-1080-NT and HT-1080-IDH1KD lines were dispensed and treated with identical compound series in single batches.
Concentration-response curves were fitted to the signals arising from the resulting luminescence. The concentration-effect curves were then classified based on curve quality (r2), response magnitude and degree of measured activity, and compounds were subsequently categorized based on their curve class.
Potency is the fitted concentration of half-maximal effect.

Compound	activity, negative = toxicity	Potency
O=C1/C(=C\c2cccnc2)CN(Cc2ccccc2)C/C1=C\c1cccnc1		1.84 µM (active)
COc1cccc(C(NC(C)=O)c2nc(-c3cnc4ccccc4c3)cs2)c1 (stereo unspecified)	3.84%	
C/C(=N\Nc1ccc(Cl)nn1)c1ccccc1O		3.26 µM (active)
O=C(Cn1c(NCCO)nc2ccccc21)c1ccc(Cl)cc1Cl		20.6 µM (active)
COC(=O)C1=C(Nc2ccc(OC)cc2)C=C(C)C(C(=O)OC)C1c1ccc(C)cc1 (stereo unspecified)	-3.99%	
C=CCN(CC=C)S(=O)(=O)c1ccc(C(=O)Nc2nc3c(s2)CCc2ccccc2-3)cc1		14.6 µM (active)
Cc1ccc(S(=O)(=O)NN=C2CC(C)(C)CC(=O)C2(C)C)cc1	0.409%	
CC1(C)OC(=O)C2=C(CC(c3ccccc3)OC2CCc2ccccc2)O1 (stereo unspecified)	-22.6%	
COC(=O)c1ccc(NC(=O)Nc2ccc(C)cc2)cc1	4.54%	
c1ccc(Cn2nnc3c(NCC4CC4)ncnc32)cc1	1.82%	
NC(c1ccccc1)c1csc(NC(=O)Nc2cccc(C(F)(F)F)c2)n1 (stereo unspecified)	-27%	
Cc1ccc(-c2cc(=O)c3ccc(F)cc3[nH]2)cc1	-3.06%	
CCCCC(=O)N(C)c1c(CC)nc2c(OCc3ccc(S(C)(=O)=O)cc3)cccn12	13.3%	
COc1ccc(-c2csc(Nc3cccc(C)n3)n2)cc1OC	-8.86%	
COc1cccc(NC(=O)Nc2ccc(F)cc2)c1	-0.348%	
CN(c1ccccc1)S(=O)(=O)c1ccc(C(=O)NCc2cccnc2)cc1	-0.678%	
CCn1cc(CN2CCC(C(=O)Nc3cccc(-c4cccc(Cl)c4)c3)CC2)cn1		18.4 µM (active)
O=C(c1ccc2c(=O)n(Cc3ccco3)c(=S)[nH]c2c1)N1CCCC1	10.2%	
C[C@@H]1Cn2cnc(C(=O)Nc3ccc(CNC(=O)OC(C)(C)C)cc3)c2C(=O)N1	-1.21%	
O=C1NC[C@H](CCCCN2C[C@H](Cc3ccc(O)cc3)N(CCc3ccccc3)C(=O)C2=O)N(CCc2ccccc2)C1=O	4.14%	
Cc1ccc([C@@H]2CC(=O)[C@@H]3CN(S(=O)(=O)c4ccc(C)cc4)[C@H](c4ccccc4F)C[C@@H]3N2S(=O)(=O)c2ccc(Cl)cc2)cc1	4.32%	

Compound	activity, negative = toxicity	Potency
COc1ccc(CCNS(=O)(=O)c2cccc3cccnc23)cc1OC	-2.69%	
Cc1nc(N2CCN(c3ccccn3)CC2)c2c(C)c(C(=O)Nc3ccc(F)cc3)sc2n1	1.24%	
Cc1cccc(NC(=O)c2nnn(-c3cccc(C(F)(F)F)c3)c2N)c1	-17.8%	
COc1ccc(C2=NOC(C(=O)NCc3ccco3)C2)cc1OC (stereo unspecified)		4.47 µM (active)
CC1CN(C(=O)CCC(=O)NC2CCN(Cc3ccccc3)CC2)c2ccccc2O1 (stereo unspecified)	-0.348%	
COc1ccc(CC2c3cc(OC)c(OC)cc3CC[N+]2(C)CCC(=O)OCCCCCOC(=O)CC[N+]2(C)CCc3cc(OC)c(OC)cc3C2Cc2ccc(OC)c(OC)c2)cc1OC (stereo unspecified)		20.6 µM (active)
O=C(NCCO)c1cccc(-c2cccc3nccn23)c1	0.201%	
O=C(Nc1ccc(O)cc1)c1ccc(NC(=O)c2ccco2)cc1		13 µM (active)
COc1ccc(CNc2ncnc3ccccc23)cc1	-4.12%	
CS(=O)(=O)N(CC(O)Cn1c2ccccc2c2ccccc21)c1cccc2ccccc12 (stereo unspecified)		20.6 µM (active)
Cc1ccsc1C(=O)OCC(=O)c1cc(C)n(CC2CCCO2)c1C (stereo unspecified)	1.21%	
COc1ccc(CNC(=O)C2CC(c3ccc(C(F)(F)F)cc3)=NO2)cc1 (stereo unspecified)	-25.8%	
O=C(NC(Cc1c[nH]c2ccccc12)C(=O)N/N=C/c1ccc(Br)cc1)c1cccs1 (stereo unspecified)		32.6 µM (active)
CCOC(=O)c1ccc(-c2ccc(C(=O)Nc3cccnc3)o2)cc1	-18.7%	
COc1ccc(CN(C)C(=O)CC(c2ccccc2)c2ccccc2)cc1	-14.7%	
COc1ccc(C2CC(c3ccccc3)=NN2C(=O)COC(=O)COc2ccccc2)cc1 (stereo unspecified)	-0.202%	
CC1(C(=O)NS(=O)(=O)Cc2cccc(Cl)c2)CCN1C(=O)Cc1ccccc1 (stereo unspecified)	0.537%	
O=C(COC(=O)c1cncc(Br)c1)Nc1ccc(S(=O)(=O)N2CCOCC2)cc1	-1.98%	
Cc1cc(Br)ccc1NC(=O)CCCOc1cc(=O)n(C)c2ccccc12	-24.9%	
O=C(OC1CC2CC1[C@H]1CCCCN1C2=O)N1CCOCC1 (stereo partly specified)	4.09%	
CCCCCn1nnnc1C1c2ccccc2C(=O)N1Cc1ccco1 (stereo unspecified)	14.3%	

Compound	activity, negative = toxicity	Potency
Cc1ccc(-c2nc3ccccn3c2Nc2ccc(F)cc2)o1	-9.63%	
CCN(c1ccccc1)S(=O)(=O)c1ccc(C(=O)Nc2nccs2)cc1	10%	
CC(C)CCC(=O)Nc1cc(S(=O)(=O)N2CCOCC2)ccc1N1CCCC1	0.313%	
C[C@H](CO)N1C[C@H](C)[C@H](CN(C)C(=O)c2ccncc2)OCc2ccccc2-c2c(n(C)c3ccccc23)C1=O	-7.3%	
CCNC(=O)C1(C)CCN(C(=O)c2ccccc2)C1 (stereo unspecified)	4.67%	
c1ccc2cc3[nH]c(CN4CCCCC4)nc3cc2c1	-4.75%	
O=c1[nH]c2ccccc2n1C1CCN(CCOc2ccccc2)CC1	-17.5%	
CCc1ccc(CNC(=O)C2CC(=O)N(CCc3ccc(C)cc3)C2)cc1 (stereo unspecified)	-11.8%	
Cc1ccc(C)c(NC(=O)CCC(=O)NNC(=O)c2cccs2)c1	18.3%	
Cc1ccc(NC(=O)c2cccs2)cc1S(=O)(=O)N(C)C	11.2%	
Cc1ccccc1NC(=O)Cc1nc(COC(=O)c2ccc(C(F)(F)F)cc2)cs1	3.99%	
O=C(Nc1cnn(Cc2ccc(Cl)cc2)c1)C1CCCC1	-20.3%	
O=C(CCc1ccc(O)cc1)NN=Cc1cc(Br)ccc1O		16.4 µM (active)
CC(C)C[C@H](NC(=O)Nc1cccc(C(F)(F)F)c1)C(=O)O	7.1%	
O=C(NCc1cccnc1)C(=O)Nc1nc(-c2ccccc2)cs1		4.61 µM (active)
COc1cccc(C(O)c2nc(-c3ccc(C)c(C)c3)cs2)c1 (stereo unspecified)	-24.1%	
O=[N+]([O-])c1ccc(N=Cc2c(O)ccc3ccccc23)cc1		9.2 µM (active)
Cc1cc2c(cc1C)N1C(=O)c3cc4ccccc4cc3NC(=O)C1C(=O)N2 (stereo unspecified)	1.1%	
Nc1[nH]c(C(=O)c2ccccc2)c(-c2ccc(Br)cc2)c1C(=O)NC1CC1	2.93%	
